The results in this text go back to ChEMBL document CHEMBL1961873, “Compounds: GSK PKIS; Assays: Nanosyn kinase panel” (2012).

The term inhibition denotes the change of the read-out against control, counted positive when it falls.

For test [1], the target named is High affinity nerve growth factor receptor (Homo sapiens) (UniProt P04629). The settings on record: at 1 µM.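 Note: each value is the mean percent inhibition of TRKA.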
For test [2], the target named is BDNF/NT-3 growth factors receptor (Homo sapiens) (UniProt Q16620). The settings on record: at 0.1 µM.
For test [3] the target is unchanged. The settings on record: at 1 µM.
Test [4] addresses NT-3 growth factor receptor (Homo sapiens) (UniProt Q16288). The settings on record: at 0.1 µM.
Test [5] has the same target. The settings on record: at 1 µM.
Test [6] addresses T1, Tyrosine-protein kinase TXK (Homo sapiens) (UniProt P42681).
T1 sequence (whole entry): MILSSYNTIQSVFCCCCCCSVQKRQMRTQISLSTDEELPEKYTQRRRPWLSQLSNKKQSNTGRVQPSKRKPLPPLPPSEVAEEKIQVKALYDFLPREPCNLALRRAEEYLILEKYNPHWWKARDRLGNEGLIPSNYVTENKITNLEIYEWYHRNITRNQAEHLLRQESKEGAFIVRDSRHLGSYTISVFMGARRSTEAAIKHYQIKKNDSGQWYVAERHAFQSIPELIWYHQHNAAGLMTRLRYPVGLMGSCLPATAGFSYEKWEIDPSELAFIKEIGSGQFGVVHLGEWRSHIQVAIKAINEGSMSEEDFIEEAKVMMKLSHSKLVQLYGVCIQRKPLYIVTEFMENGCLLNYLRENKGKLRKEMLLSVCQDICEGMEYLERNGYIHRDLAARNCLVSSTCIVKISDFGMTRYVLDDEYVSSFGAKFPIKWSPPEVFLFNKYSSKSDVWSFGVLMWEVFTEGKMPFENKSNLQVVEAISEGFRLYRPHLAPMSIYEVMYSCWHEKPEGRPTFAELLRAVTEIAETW
The settings on record: at 0.1 µM.

For test [7], the target named is T1, Tyrosine-protein kinase TXK (Homo sapiens). The settings on record: at 1 µM.
The target in test [8] is Non-receptor tyrosine-protein kinase TYK2 (Homo sapiens) (UniProt P29597). The settings on record: at 0.1 µM.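 Note: each value is a mean of the inhibition readings.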
Sequence of Non-receptor tyrosine-protein kinase TYK2 (Homo sapiens) (P29597 whole entry): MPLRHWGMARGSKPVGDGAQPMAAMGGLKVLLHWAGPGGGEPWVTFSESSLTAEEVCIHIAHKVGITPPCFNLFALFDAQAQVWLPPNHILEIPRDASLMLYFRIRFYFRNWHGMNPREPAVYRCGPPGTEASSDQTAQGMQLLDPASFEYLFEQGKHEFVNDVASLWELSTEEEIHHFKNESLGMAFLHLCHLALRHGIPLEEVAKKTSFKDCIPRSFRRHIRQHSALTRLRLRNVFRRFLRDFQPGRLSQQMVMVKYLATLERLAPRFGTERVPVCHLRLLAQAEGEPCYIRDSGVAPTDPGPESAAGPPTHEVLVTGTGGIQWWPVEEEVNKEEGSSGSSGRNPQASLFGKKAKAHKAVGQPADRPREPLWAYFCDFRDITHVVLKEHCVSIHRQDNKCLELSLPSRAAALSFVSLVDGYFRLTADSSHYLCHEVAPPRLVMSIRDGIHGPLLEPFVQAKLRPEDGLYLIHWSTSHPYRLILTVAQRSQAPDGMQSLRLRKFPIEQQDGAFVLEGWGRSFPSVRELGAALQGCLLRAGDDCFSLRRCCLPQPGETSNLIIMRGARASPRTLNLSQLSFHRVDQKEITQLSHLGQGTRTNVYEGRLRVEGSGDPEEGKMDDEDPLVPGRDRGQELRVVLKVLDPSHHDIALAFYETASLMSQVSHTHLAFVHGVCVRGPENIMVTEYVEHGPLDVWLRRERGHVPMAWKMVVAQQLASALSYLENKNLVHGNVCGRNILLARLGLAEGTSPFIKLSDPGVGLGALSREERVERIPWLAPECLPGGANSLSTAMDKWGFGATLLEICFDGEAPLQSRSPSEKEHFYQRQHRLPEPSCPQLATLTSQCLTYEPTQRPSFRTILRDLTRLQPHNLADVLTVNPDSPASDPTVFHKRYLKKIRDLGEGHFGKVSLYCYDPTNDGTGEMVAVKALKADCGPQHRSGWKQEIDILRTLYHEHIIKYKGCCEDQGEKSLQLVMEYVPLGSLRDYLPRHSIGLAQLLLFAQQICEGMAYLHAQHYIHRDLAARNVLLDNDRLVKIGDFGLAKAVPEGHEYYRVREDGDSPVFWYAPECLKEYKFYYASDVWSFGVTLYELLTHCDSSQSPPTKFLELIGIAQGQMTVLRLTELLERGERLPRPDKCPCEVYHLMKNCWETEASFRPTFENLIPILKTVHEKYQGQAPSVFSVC
Test [9] has as its target T2, Dual specificity protein kinase TTK (Homo sapiens) (UniProt P33981).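 Note: reported figures are mean TTK inhibition at 1 µM.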
T2 sequence (whole entry): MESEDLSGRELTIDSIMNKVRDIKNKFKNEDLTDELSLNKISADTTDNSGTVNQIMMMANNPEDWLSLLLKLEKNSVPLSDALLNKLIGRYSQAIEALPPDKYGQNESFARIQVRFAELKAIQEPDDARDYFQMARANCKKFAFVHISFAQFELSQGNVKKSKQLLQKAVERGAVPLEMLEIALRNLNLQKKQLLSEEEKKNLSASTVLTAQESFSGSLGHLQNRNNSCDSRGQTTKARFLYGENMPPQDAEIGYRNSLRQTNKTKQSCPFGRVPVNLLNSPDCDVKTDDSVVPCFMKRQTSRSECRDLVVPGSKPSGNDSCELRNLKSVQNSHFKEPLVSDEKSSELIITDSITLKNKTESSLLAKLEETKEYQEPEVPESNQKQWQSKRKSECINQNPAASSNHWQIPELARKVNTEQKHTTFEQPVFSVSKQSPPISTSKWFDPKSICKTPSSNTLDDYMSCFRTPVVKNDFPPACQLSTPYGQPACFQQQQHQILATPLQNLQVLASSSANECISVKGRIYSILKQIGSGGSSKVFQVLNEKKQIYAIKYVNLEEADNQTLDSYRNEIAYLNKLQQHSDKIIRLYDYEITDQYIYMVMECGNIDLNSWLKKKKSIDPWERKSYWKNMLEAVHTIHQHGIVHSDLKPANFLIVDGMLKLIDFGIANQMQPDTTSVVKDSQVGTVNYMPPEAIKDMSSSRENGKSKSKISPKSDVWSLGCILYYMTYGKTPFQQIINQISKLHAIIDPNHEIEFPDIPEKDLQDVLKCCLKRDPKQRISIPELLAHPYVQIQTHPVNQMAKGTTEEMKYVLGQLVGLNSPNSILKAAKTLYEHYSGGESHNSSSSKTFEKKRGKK
The settings on record: at 1 µM.

In test [10] the target is T3, Aurora kinase A (Homo sapiens) (UniProt O14965).
T3 sequence (whole entry): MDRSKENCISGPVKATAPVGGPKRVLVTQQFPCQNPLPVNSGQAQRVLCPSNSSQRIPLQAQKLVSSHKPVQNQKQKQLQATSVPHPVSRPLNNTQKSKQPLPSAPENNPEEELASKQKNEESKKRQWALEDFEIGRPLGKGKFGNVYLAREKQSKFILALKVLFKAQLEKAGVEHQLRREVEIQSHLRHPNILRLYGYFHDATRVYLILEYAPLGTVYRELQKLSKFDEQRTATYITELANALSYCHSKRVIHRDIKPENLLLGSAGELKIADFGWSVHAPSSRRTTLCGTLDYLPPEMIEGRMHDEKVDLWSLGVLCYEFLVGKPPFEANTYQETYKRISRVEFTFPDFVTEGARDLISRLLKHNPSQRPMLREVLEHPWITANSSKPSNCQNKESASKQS
The settings on record: at 0.1 µM.

The target of test [11] is T3, Aurora kinase A (Homo sapiens). The settings on record: at 1 µM.
Test [12] has as its target Aurora kinase B (Homo sapiens) (UniProt Q96GD4). The settings on record: at 0.1 µM.
The target is the same in test [13]. The settings on record: at 1 µM.
In test [14] the target is T4, Aurora kinase C (Homo sapiens) (UniProt Q9UQB9).
T4 sequence (whole entry): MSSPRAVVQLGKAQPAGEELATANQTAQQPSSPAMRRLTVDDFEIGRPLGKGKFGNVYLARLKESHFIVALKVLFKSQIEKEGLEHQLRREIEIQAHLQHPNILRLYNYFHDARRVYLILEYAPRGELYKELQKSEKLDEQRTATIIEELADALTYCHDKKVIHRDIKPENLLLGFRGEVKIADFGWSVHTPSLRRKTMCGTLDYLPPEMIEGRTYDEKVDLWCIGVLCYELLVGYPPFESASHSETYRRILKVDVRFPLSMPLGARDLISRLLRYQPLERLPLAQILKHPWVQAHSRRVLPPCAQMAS
The settings on record: at 0.1 µM.

For test [15], the target named is T4, Aurora kinase C (Homo sapiens). The settings on record: at 1 µM.
In test [16] the target is Serine/threonine-protein kinase 10 (Homo sapiens) (UniProt O94804). The settings on record: at 0.1 µM.
Sequence of Serine/threonine-protein kinase 10 (Homo sapiens) (O94804 whole entry, looked up): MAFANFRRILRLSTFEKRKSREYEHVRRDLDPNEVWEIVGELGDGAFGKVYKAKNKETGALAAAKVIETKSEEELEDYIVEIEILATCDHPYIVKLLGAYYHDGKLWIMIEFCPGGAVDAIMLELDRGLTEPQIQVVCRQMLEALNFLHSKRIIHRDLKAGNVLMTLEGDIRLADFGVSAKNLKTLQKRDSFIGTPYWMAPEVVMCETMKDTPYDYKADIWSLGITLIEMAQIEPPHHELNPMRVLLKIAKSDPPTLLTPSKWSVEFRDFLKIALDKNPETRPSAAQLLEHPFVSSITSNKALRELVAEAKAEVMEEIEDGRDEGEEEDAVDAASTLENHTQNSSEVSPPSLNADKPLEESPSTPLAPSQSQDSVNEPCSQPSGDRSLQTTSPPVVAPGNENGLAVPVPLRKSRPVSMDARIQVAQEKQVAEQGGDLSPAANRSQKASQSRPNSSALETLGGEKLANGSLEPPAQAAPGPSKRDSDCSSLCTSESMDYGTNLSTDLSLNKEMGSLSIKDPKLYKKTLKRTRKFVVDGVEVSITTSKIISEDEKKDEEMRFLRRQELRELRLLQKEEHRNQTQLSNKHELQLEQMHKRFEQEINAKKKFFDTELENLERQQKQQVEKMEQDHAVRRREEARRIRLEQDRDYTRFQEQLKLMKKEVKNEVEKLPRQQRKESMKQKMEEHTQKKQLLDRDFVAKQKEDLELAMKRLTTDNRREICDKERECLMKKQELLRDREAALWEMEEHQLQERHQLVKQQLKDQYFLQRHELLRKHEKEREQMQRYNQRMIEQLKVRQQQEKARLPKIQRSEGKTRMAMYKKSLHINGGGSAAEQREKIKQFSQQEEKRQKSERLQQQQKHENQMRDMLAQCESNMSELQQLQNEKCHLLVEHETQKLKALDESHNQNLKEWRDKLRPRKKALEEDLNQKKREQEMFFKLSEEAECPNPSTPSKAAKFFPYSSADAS
The target is the same in test [17]. The settings on record: at 1 µM.
The target of test [18] is T5, Mitogen-activated protein kinase kinase kinase kinase 2 (Homo sapiens) (UniProt Q12851).
T5 sequence (whole entry): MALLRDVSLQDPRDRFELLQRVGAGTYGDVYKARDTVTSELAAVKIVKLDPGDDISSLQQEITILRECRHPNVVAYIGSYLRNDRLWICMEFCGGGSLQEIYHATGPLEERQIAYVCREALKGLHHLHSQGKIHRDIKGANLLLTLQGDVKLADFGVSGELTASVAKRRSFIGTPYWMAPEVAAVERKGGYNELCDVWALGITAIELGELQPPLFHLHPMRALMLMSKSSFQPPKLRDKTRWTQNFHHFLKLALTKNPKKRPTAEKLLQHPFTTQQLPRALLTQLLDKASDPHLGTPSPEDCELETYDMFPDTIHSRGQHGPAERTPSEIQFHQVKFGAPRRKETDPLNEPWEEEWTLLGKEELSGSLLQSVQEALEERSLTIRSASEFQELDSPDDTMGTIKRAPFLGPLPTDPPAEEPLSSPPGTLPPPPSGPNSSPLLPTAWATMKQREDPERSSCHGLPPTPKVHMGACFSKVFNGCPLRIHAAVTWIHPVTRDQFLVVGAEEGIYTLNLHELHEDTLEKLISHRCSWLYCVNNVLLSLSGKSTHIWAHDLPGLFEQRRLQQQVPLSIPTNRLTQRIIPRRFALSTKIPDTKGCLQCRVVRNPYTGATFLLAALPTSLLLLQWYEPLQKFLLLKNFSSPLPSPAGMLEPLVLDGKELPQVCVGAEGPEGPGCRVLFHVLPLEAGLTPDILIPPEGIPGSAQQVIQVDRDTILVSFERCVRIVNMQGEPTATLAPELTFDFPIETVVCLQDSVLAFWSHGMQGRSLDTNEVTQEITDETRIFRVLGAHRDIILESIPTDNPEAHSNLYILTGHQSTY
The settings on record: at 0.1 µM.

The target in test [19] is T5, Mitogen-activated protein kinase kinase kinase kinase 2 (Homo sapiens). The settings on record: at 1 µM.
The target in test [20] is Mitogen-activated protein kinase kinase kinase kinase 4 (Homo sapiens) (UniProt O95819). The settings on record: at 0.1 µM.
Sequence of Mitogen-activated protein kinase kinase kinase kinase 4 (Homo sapiens) (O95819 2-1239 limits assumed): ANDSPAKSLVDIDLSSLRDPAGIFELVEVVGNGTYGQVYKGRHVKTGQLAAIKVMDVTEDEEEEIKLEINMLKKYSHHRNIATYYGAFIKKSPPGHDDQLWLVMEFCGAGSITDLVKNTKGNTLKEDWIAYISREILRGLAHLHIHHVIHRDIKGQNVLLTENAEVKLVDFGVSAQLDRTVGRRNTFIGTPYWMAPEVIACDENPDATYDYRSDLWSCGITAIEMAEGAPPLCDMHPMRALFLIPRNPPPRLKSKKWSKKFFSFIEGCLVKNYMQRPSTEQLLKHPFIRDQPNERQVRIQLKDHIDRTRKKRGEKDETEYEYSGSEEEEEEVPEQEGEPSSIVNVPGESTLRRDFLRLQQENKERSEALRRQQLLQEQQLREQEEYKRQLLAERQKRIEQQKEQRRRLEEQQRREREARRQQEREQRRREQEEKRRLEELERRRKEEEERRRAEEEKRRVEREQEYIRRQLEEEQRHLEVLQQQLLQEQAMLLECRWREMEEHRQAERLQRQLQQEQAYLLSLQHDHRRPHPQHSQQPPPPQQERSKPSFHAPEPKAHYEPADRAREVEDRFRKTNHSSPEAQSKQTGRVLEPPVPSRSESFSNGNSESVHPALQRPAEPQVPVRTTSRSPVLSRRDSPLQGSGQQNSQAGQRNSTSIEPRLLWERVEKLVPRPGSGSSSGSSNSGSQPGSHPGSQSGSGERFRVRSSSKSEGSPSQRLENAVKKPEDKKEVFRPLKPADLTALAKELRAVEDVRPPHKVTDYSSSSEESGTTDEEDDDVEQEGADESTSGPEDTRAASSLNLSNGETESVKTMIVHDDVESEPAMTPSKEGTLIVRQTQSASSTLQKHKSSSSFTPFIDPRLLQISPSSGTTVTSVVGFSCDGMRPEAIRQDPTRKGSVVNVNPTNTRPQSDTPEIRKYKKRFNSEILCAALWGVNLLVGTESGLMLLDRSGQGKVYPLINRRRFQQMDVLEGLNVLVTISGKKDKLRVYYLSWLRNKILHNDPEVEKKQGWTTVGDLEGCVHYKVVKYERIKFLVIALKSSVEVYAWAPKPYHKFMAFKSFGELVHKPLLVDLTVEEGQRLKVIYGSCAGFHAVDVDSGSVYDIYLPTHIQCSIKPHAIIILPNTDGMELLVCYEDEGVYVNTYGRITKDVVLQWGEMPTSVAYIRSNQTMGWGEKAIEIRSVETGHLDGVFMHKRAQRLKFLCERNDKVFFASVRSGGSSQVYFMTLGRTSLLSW

Sequence of Aurora kinase B (Homo sapiens) (Q96GD4 whole entry): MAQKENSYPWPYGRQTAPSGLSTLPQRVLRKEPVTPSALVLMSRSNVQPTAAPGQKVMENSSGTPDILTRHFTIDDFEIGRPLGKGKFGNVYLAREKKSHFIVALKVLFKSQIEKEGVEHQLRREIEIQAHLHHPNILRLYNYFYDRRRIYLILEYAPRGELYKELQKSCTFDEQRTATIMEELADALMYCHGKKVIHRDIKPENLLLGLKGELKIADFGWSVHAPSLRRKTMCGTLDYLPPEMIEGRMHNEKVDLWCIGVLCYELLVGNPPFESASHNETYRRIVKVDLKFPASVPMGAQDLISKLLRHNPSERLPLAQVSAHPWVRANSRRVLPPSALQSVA
Sequence of High affinity nerve growth factor receptor (Homo sapiens) (P04629 33-796 limits assumed): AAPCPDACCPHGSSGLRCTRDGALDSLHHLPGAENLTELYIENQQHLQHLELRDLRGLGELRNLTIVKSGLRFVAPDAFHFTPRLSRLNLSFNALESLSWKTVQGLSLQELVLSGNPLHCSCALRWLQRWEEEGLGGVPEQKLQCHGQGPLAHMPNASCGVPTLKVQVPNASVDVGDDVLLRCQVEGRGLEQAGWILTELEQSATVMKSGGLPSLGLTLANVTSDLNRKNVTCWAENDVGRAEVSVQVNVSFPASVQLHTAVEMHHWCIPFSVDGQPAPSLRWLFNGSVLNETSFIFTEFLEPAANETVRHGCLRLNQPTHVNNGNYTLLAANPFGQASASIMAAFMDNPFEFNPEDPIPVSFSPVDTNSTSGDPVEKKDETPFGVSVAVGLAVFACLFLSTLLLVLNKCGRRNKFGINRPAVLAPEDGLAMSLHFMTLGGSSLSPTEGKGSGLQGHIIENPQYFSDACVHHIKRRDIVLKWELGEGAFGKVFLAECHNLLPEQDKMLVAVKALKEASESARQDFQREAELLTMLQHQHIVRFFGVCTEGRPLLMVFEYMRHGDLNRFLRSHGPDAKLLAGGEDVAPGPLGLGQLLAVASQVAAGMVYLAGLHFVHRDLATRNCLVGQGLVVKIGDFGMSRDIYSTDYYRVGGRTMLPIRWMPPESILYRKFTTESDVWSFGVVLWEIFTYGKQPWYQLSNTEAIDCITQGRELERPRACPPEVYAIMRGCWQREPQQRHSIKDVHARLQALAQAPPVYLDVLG

As for `Nc1nc(-c2ccc3c(c2)C(=Cc2cc(Br)c(O)c(Br)c2)C(=O)N3)cs1`, the inhibition in test [1] was 2.45%; in test [2], 1.16%; in test [3] it was 9.18%; in [4], 2.62%; in test [5], 16.6%; in test [6], -0.27%. Further, the inhibition was 0.27% in test [7]; 1.72% in test [8]; -0.27% in test [9]; -1.16% in test [10]; 29.2% in test [11]; 1.57% in test [12]. Also, the inhibition in [13] is 6.47%; in [14], -0.77%; in test [15] it was 9.45%; in test [16] it was 2.74%; in test [17], 6.29%; in [18], 1.39%. For the same compound, the inhibition in test [19] was determined as 5.61%; in test [20] it was 24.6%.

Turning to `COc1cc2ncn(-c3cc(O[C@H](C)c4ccccc4Cl)c(C(N)=O)s3)c2cc1OC`, the inhibition in [1] came out at 12.4%; in test [2] it was 8.25%; in [3] it was 43.3%; in test [4], 16.1%; in test [5], 62.6%; in test [6], 5.04%. In addition, the inhibition in test [7] was 15.8%; in [8], -0.55%; in test [9], 13.2%; in test [10], 2.7%; in test [11], 30.1%; in [12], 8.7%. Moreover, the inhibition in test [13] worked out at 37.9%; in test [14], 4.62%; in test [15], 50.7%; in [16], 99.3%; in test [17], 88%; in [18], 13.6%. Also, the figures for the inhibition in [19] and in test [20] were 47.4% and 4.5%, respectively.

For the compound `COc1ccc(COc2ccc(Cc3cnc(N)nc3N)cc2OC)cc1`, the inhibition amounted to 50% in test [1]; 25.7% in [2]; 75.4% in test [3]; 4.15% in [6]; 4.97% in test [7]; 3.75% in [8]. Further, the inhibition in [9] stood at 3.14%; in test [10], 4.1%; in test [11], 2.3%; in [12] it was 3.53%; in test [13], 4.95%; in test [14] it was 2.97%. Besides, the inhibition in test [15] worked out at 16.2%; in [16] it was 5.28%; in test [17] it was 7.31%; in test [18] it was 3.72%; in [19], 3.99%; in test [20], 0.34%.

Consider `CS(=O)(=O)CCN(CC#N)Cc1ccc(-c2ccc3ncnc(Nc4ccc(OCc5cccc(F)c5)c(Cl)c4)c3c2)o1`, for which the inhibition in test [1] was 4.12%; in [2], 1.7%; in test [3], 3.2%; in test [4], 1.69%; in test [5], 1.13%; in [6] it was -2.35%. Moreover, the inhibition in test [7] is -2.94%; in test [8] it was -3.9%; in test [9] it was 5.67%; in test [10], -2.58%; in test [11], -0.17%; in test [12], -3.61%. Also, the inhibition is 0.96% in [13]; -4.78% in test [14]; 1.4% in [15]; 3.25% in test [16]; 7.32% in [17]; -0.14% in test [18]. The inhibition in test [19] is -0.7%; in [20], 3.8%.

As for `COC(=O)Nc1nc2cc(Oc3ccc(NC(=O)Nc4cccc(C(=O)O)c4)cc3)ccc2[nH]1`, the inhibition in [1] was 3.47%; in [2] it was 0.82%; in test [3], 1.02%; in test [4] it was 1.95%; in test [5], 3.8%; in test [6], -2.97%. Also, the inhibition in [7] is 1.48%; in test [8] it was 1.17%; in test [9], 9.64%; in test [10], -1.89%; in [11], 12.8%; in test [12], -1.26%. Moreover, the inhibition in [13] came to 9.37%; in test [14] it was 0.03%; in test [15] it was 37.7%; in [16] it was 0.65%; in test [17], 7.1%; in test [18] it was 0.68%. Further, the inhibition in [19] turned out to be 1.11%; in [20] it was 0.99%.

On to `Nc1nc(-c2ccccn2)c(-c2ccc3ncccc3n2)s1`, for which the inhibition in test [1] stood at 1.12%; in test [2] it was 2.11%; in [3], 2.56%; in test [4] it was 1.67%; in test [5] it was 4.07%; in [6] it was 2.05%. The inhibition in test [7] is 3.04%; in test [8], -3.74%; in test [9] it was 7.95%; in [10], 2.15%; in test [11], 9.43%; in test [12] it was 1.61%. Besides, the inhibition amounted to 8.29% in test [13]; 2.42% in test [14]; 2.91% in test [16]; 5.82% in test [17]; 0.08% in [18]; 2.92% in test [19]. Further, the inhibition in test [20] was 5.35%.

As to `N#Cc1c(NC(=O)c2cccc3ccccc23)sc2c1CCCC2`, the inhibition worked out at 1.26% in test [1]; 2.03% in [2]; 2.36% in test [3]; 2.33% in test [4]; 2.63% in [5]; 2.34% in test [6]. Further, the inhibition in test [7] was 4.42%; in [8], -0.41%; in test [9], 0.69%; in test [10], 2.42%; in test [11], 5.29%; in test [12], 1.03%. In addition, the inhibition in test [13] turned out to be 3.57%; in test [14], 1.03%; in [15], 2.63%; in test [16] it was 3.84%; in test [17] it was 5.96%; in test [18], 1.92%. In addition, the inhibition in test [19] was 4.41%; in test [20], 3.89%.
